Entries with a potency or affinity are not part of this list. Inconclusive results are not listed. Active and inactive are the calls of the source.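 How the source made its calls: active means compound whose fitted half-maximal concentration stays within twice the top dose, with falling signal, in all three exposure times; inconclusive means mixed calls across exposure times, weak flat curves, or poor fits; inactive means inactive at every exposure time, including opposite-direction effects.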
Assay: cytotoxicity in SR immunoblastic lymphoma cells – cell-based, CellTiter-Glo ATP luminescence, 8-48 h, dry powder, mechanism study for HRAS target identification, late-stage follow-up (AID 720608)

Q: Which outcome does the source give for `Cc1onc(C(=O)N2CCN(C(c3ccncc3)c3ccncc3)CC2)c1[N+](=O)[O-]` here?
A: Its outcome is “inactive”.
